Bioassay records (PubChem)
This is a sample that favours compounds with a hit; in the whole collection about 8.5% have one here.
JMJD2E inh = JMJD2E (human) inhibition. Potency, µM (series often up to 57.1 µM), inactives show top-dose activity change, negative = inhibition, hits mostly inhibitors. JMJD2E catalytic domain, FDH-coupled NADH fluorescence (FDH is formaldehyde dehydrogenase). hit rate 1.6% among 230,000. AID 2147; active = well fitted inhibition curve with a large enough effect, not every such curve was filed as active; inconclusive = small, poorly fitted or top-dose-only effect, or another doubt; inactive = no such curve, though single readings can be large or run the other way;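 also: potency is read from the fitted curve at half-maximal effect; 0% = wells with enzyme and -100% = buffer wells without enzyme; nearly all actives have a fitted effect of over 50% in size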
FBPA coupling cs = coupling enzyme interference in Giardia aldolase counter-screen | activity change, negative = inhibition, % at 58.2 µM, hits read low | hit rate 0.67% among 290,000 | coupling enzyme system counterscreen, AmpLite Red fluorescence; in the data active = activity change below about -30%
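Compounds tested against the coupling enzymes alone at 57.5 uM final; readout was AmpLite Red fluorescence (525/598 nm) after 20 min at RT.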
GoLoco inh red = RGS12 GoLoco-Gai1 interaction inhibition. P63096. Gai1:RGS12 GoLoco peptide FP, rhodamine, 10 min. Potency, µM (highest dose often 61.6 µM), for the others: at the top dose activity, negative = inhibition, hits mostly inhibitors. hit rate 0.44% among 230,000. AID 880; active = well fitted inhibition curve with a large enough effect, not every such curve was filed as active; inactive = no such curve, though single readings can be large or run the other way; also: potency is read from the fitted curve at half-maximal effect; nearly all actives have a fitted effect of over 30% in size
Target sequence (P63096 whole entry, looked up): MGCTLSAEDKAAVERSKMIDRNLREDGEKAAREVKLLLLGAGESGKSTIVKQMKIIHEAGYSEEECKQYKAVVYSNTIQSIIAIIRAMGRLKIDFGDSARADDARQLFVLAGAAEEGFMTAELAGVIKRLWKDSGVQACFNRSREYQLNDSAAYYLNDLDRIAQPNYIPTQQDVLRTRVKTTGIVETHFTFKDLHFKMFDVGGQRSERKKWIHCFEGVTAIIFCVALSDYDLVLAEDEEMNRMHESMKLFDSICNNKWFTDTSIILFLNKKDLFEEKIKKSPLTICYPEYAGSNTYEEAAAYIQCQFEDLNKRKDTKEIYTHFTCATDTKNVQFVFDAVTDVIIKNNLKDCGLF
Sfp PPTase inh = inhibitors of Bacillus subtilis Sfp phosphopantetheinyl transferase; Q9F4F7; Biochemical Sfp PPTase activity, qHTS; Potency, µM, for inactives: largest response in the series, negative = inhibition, actives largely listed as inhibitors; hit rate 3.5% among 310,000; AID 1490;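 also: the enzyme is Sfp with the accession as filed and its product quenches rhodamine fluorescence; potency is read from the fitted curve at half-maximal effect; 0% = enzyme reaction without inhibitor and -100% = no enzyme wells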
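Compounds were incubated with enzyme (final 15 nM) for 15 min at room temperature before substrate addition started the reaction. Fluorescence at 525 nm excitation, 598 nm emission was recorded immediately and after 30 minutes.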
ALDH1A1 inh = inhibitors of human aldehyde dehydrogenase 1A1 | P00352 | AID 1030 | hit rate 7.3% among 220,000 | Purified ALDH1A1, NADH fluorescence, propionaldehyde substrate | Potency, µM (top dose mostly 75.3 µM), for the others: at the top dose activity, negative = inhibition, most hits filed as inhibitors; active = well fitted inhibition curve with a large enough effect, not every such curve was filed as active; inconclusive = small, poorly fitted or top-dose-only effect, or another doubt; inactive = no such curve, though single readings can be large or run the other way;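 also: potency is read from the fitted curve at half-maximal effect; plate controls were no enzyme wells and a reference inhibitor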
NPSR antagonist = neuropeptide S receptor (human) antagonism, cAMP; Q6W5P4; CHO-NPSR cells, cAMP TR-FRET, antagonist mode; Potency, µM (top dose mostly 38.3 µM), inactives show top-dose activity change, negative = inhibition, most hits filed as inhibitors; hit rate 1% among 220,000; also: potency is read from the fitted curve at half-maximal effect; nearly all actives have a fitted effect of over 50% in size
Target sequence (Q6W5P4 whole entry, looked up): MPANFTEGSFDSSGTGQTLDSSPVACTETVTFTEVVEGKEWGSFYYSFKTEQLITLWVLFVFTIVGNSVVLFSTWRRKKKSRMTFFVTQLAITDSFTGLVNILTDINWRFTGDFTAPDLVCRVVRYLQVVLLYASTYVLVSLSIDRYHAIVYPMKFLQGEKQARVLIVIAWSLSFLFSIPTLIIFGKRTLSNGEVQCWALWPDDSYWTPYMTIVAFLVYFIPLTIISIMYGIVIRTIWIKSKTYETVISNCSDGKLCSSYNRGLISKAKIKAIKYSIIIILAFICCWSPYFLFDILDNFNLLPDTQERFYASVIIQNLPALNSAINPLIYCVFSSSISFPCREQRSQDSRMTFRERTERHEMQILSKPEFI
Starred values were filed as active, the others as inactive; ? = inconclusive; . = no result given; ! = not active in a repeat; [ ] = dose if it differs, or a comment. Unless noted, calls follow the shape of the dose curve; as a rule, active = well fitted curve in the direction sought with a large enough effect; inconclusive = small, poorly fitted or top-dose-only effect, or another doubt; inactive = no such curve, though single readings can be large; an effect the other way counts as inactive or inconclusive. Unless noted, % is scaled to controls: 0 for no effect and ±100 for the full control effect.

SMILES | JMJD2E inh | FBPA coupling cs | GoLoco inh red | Sfp PPTase inh | ALDH1A1 inh | NPSR antagonist
O=C(CSc1nnnn1C1CCCC1)Nc1ccc2c(c1)OCO2 | 8% | 0 | 0% | 10% | 11µM* | -12%[46.1 µM]
CCOc1ccc(Nc2ncnc3c2cnn3Cc2ccccc2)cc1 | -15% | -5 | 10% | ? | 11µM* | -29%[46.1 µM]
O=C(CSCCSCC(=O)c1ccco1)c1ccco1 | -19% | -2 | -4% | 45µM* | 22µM* | -1%[46.1 µM]
O=C(Nc1ccc(F)cc1)c1ccc(Br)c(S(=O)(=O)N2CCOCC2)c1 | . | -4 | . | 0% | . | .
COc1ccc(CC(=O)Nc2ccc(N3CCN(c4ccc(OC)cc4)CC3)c(C#N)c2)cc1 | -1% | -3 | 3% | 5% | ? | 4%[46.1 µM]
c1ccc2c(c1)SCc1c-2[nH]c2ccccc12 | . | -9 | . | ? | . | .
Cc1ccc(NC(=S)NC(=O)c2c(-c3ccccc3Cl)noc2C)cc1 | -1% | . | 3% | 3% | 7.9µM* | ?
CC1CC(C)CN(C(=O)CN(C)S(=O)(=O)c2ccc3c(c2)c(=O)n(C)c(=O)n3C)C1 (configuration not stated) | . | . | . | 11% | . | .
CCOc1ccc(N(C)S(=O)(=O)c2c[nH]c(C(=O)OC)c2)cc1 | . | -2 | . | 11% | . | .
Cc1ccc(C)c2[nH]c(=O)c(CCNC(=O)c3ccc(S(=O)(=O)N(C)C)cc3)cc12 | -11% | 3 | -2% | 17% | 22µM* | ?
NNC(=S)NC1CCS(=O)(=O)C1 (configuration not stated) | -26% | 0 | -15% | 8.9µM* | . | 11%
CC1(C)CC2(CC(C)(C)N1)OC(=O)N1CCc3ccccc3C12C (configuration not stated) | 6% | 4 | 12% | 15% | 5% | 25%
O=C(O)C1CSC(c2ccncc2)N1 (configuration not stated) | -14% | 2 | -10% | -70% | ? | 12%[46.1 µM]
Cc1nn(-c2ccccc2)c(C)c1C(=O)OCC(=O)NC12CC3CC(CC(C3)C1)C2 | -5% | 2 | 1% | 0% | 8.9µM* | ?
CCCCCn1cnc2c(sc3nc4c(cc32)CSC(C)(C)C4)c1=O | -3% | 1 | 8% | -10% | 2.8µM* | -17%
CC(C)(C)c1ccc(S(=O)(=O)N(CCCN2CCOCC2)Cc2cccs2)cc1 | -7% | -6 | -7% | 2.2µM* | 19% | -35%
Cc1nc(/C=C\C(=O)O)c2cc(C)oc2n1 | ? | 0 | 1% | 25% | ? | 33%
CC(=O)N1c2ccc(S(=O)(=O)N3CCCC(C(=O)Nc4ccc(F)cc4)C3)cc2CC1C (configuration not stated) | . | 1 | . | 7% | . | .
COc1cc(C(c2sc3nc(C)nn3c2O)N2CC(C)CC(C)C2)cc(OC)c1OC (configuration not stated) | -3% | 1 | 7% | 11% | 14µM* | 4%[46.1 µM]
O=S(=O)(NCc1cccs1)c1cccc(S(=O)(=O)N2CCCCC2)c1 | -10% | -2 | -2% | 11% | 8.9µM* | -17%[46.1 µM]
COc1cc(C(CC(=O)O)n2cnnn2)ccc1OC(C)C (configuration not stated) | 5% | 8 | -11% | 5% | 4% | 33%
O=C(Oc1ccc(Br)cc1C(=S)N1CCCC1)c1ccccc1F | -17% | 0 | 4% | 45µM* | 11µM* | -9%
O=C(CSc1nnc(-c2cccnc2)n1Cc1ccco1)N1CCc2ccccc21 | -1% | 0 | 13% | 20µM* | ? | -12%[46.1 µM]
CC(=O)N1CCc2cc(S(=O)(=O)NC(Cc3ccccc3)C(=O)Nc3cc(C)ccn3)ccc21 (configuration not stated) | -3% | 7 | 10% | 7% | 10µM* | 2%[46.1 µM]
Cc1cccc(NC(=O)c2ccc(C3SCC(=O)N3CCc3ccccc3)cc2)c1 (configuration not stated) | -6% | 0 | 2% | 13% | ? | -30%
SMILES | JMJD2E inh | FBPA coupling cs | GoLoco inh red | Sfp PPTase inh | ALDH1A1 inh | NPSR antagonist
OC(CNCCc1ccc(C(F)(F)F)cc1)COc1cccc2ccccc12 (configuration not stated) | 16% | -3 | 14% | 25µM* | -2% | ?
COc1ccc(NC(=O)c2c(C(F)(F)F)nn(C)c2SCc2ccccc2)cc1 | 2% | -2 | -8% | 7% | 8.9µM* | -6%[46.1 µM]
Cc1ccc(CNC(=O)CCS(=O)(=O)c2cccc3nonc23)cc1 | 2% | -2 | 1% | 6% | 40µM* | -3%[46.1 µM]
CCOC(=O)COc1c(Br)cc(/C=C2\SC(=O)N(CC(=O)N3CCCC3)C2=O)cc1OC | -8% | 2 | 7% | 0% | 22µM* | -25%[46.1 µM]
CC(C#N)On1c(SC(C)C#N)nc2ccccc2c1=O (configuration not stated) | -4% | -5 | -34% | 1% | 16µM* | -3%[46.1 µM]
Cc1cccc(CS(=O)(=O)Cc2ccc(C(=O)NC(C)c3ccccc3)o2)c1 (configuration not stated) | . | 2 | . | 9% | . | .
Cc1ccc(/C=C/C(=O)Nc2cccnc2)o1 | -3% | 1 | -48% | -15% | 10µM* | -36%
Oc1c(N=NC(=S)Nc2ccccc2F)c2ccccc2n1Cc1ccc(Cl)cc1 | -7% | -2 | 3% | 2% | 10µM* | -12%
Cc1cc(C)cc(N(C(=O)CNC(=O)c2ccco2)C(C(=O)NC2CCCCC2)c2ccncc2)c1 (configuration not stated) | . | -1 | . | 11% | . | .
CCCCC1=CC2=CC(=O)C(C)(OC(=O)CC)C(=O)C2=CN1C1CCCCC1 (configuration not stated) | 28µM*! | -19 | 6%[14.2 µM] | 4% | 0%[13.5 µM] | 2%
COc1cccc(CN2CC(C(=O)NCCSc3nnnn3C)CCC2=O)c1 (configuration not stated) | . | . | . | 12% | . | .
CCOC(=O)c1cc2c(=O)n3ccccc3nc2n(Cc2ccco2)c1=NC(=O)c1ccc(OC)cc1 | ? | 1 | 161% | ? | ? | -20%
Cn1c(-c2ccc3c(c2)OCO3)cnc1NCc1cccc(O)c1 | ? | 0 | 4% | 0% | 13µM* | 14%
O=C(CCS(=O)(=O)c1ccc(Cl)cc1)NCCc1c[nH]c2ccccc12 | 0% | 1 | 15% | 5% | 28µM* | -1%
Cc1ccc(-n2c(C)cc(C3=NNC(=NC4CC4)SC3)c2C)cc1C | -11% | 1 | 21% | -29% | 19µM* | 10µM*
CC(=O)N1CCC(N(CCN2CCOCC2)C(=S)Nc2c(C)cccc2C)CC1 | 8% | 2 | 6% | 11% | 6% | 12%
COc1ccccc1OC[C@H](O)COC(N)=O | ? | -1 | 5%[21.6 µM] | 14% | -12%[20.9 µM] | .
Cc1ccc(NC(=O)NC(=O)CSc2nnc(-c3ccc(Cl)cc3Cl)n2N)c(C)c1 | -5% | -5 | 3% | -18% | ? | ?
O=C(O)CCn1c(SCCOc2ccccc2F)nc2ccccc21 | . | -5 | . | 15% | . | .
CS(=O)(=O)N1CCC2(CCCN(c3cccc(-c4ccccc4)c3)C2)CC1 | . | 0 | 85% | 13% | -8% | .
CCOc1ccc(N=C/C=C/c2ccccc2)c(O)c1 | 10µM* | -32* | 41% | 50µM* | . | 25%
COc1ccc(CNC2CCSc3ccccc32)cc1OC (configuration not stated) | . | 0 | . | -9% | . | .
COc1cccc(NC2=C(C#N)C(=O)NC(c3cccc(OC)c3O)S2)c1 (configuration not stated) | -9% | -1 | 27% | 25µM* | ? | -2%
Clc1ccc(OCc2nnc(SCCN3CCCCC3)n2Cc2ccco2)cc1 | -5% | -1 | 1% | 25µM* | -11% | 5%[46.1 µM]
